Source: PubChem BioAssay (National Center for Advancing Translational Sciences (NCATS))
GLP-1R agonist – activates the human GLP-1 receptor | AID 624172 | P43220 | 380,000 compounds, 0.007% hits | HEK293 GLP-1R CRE-luciferase, luminescence, 4-6 h; cells express a hypersensitive GLP-1R form | Potency, µM (series often up to 45.6 µM), hits mostly activators
Tb PFK block – blocks T. brucei phosphofructokinase. O15648. Potency, µM (highest dose often 57.5 µM), usual class: inhibitors. 330,000 compounds, 0.17% hits. AID 485367. T. brucei PFK, ADP-Glo luminescence; further: nearly all actives have a fitted effect of over 60% in size
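Luminescent ADP detection (ADP-Glo, two-step: ATP depletion then ADP-to-ATP conversion for luciferase) reported PFK activity after 45 min room-temperature reaction of 1.25 nM enzyme with 0.5 mM F6P and 0.1 mM ATP at pH 8.0.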
Pin1 inh – blocks the human prolyl isomerase Pin1. Potency, µM (series often up to 115 µM), usual class: inhibitors. 390,000 compounds, 0.009% hits. Q13526. Pin1 FP peptide displacement, HiFluor488, 10 min; active means well fitted inhibition curve with a large enough effect in the polarisation, with a control signal flat, not every such curve was filed as active; inconclusive means small, poorly fitted or top-dose-only effect, or effect the other way, or a change in a side signal; inactive means no such curve, though single readings can be large or run the other way; the % refers to the polarisation
HEK293 tox – cytotoxic in the GLP-1 receptor inverse agonist counter-screen; HEK293 cAMP-luciferase reporter cells, luminescence, 24 h; Potency, µM (series often up to 38.3 µM), actives largely listed as inhibitors; 410,000 compounds, 0.13% hits;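 further: loss of luciferase light is scored as toxicity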
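1536-well qHTS counterscreen of the MLSMR; 200 cells/uL, 12 h pre-incubation, 23 nL cpd, 24 h at 37 deg C 5% CO2, luciferase detection reagent, 12 min RT, luminescence. Inhibition = undesired.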
GLP1R inv ag – GLP-1 receptor (human) inverse agonism; P43220; HEK293 GLP-1R CRE-luciferase, luminescence, 24 h; GLP-1R form is constitutively active; 410,000 compounds, 1.6% hits; Potency, µM (series often up to 38.3 µM), most hits filed as inhibitors; further: nearly all actives have a fitted effect of over 55% in size
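Stable HEK293 clone (constitutively active GLP-1R + cAMP-response luciferase); 200 cells/uL plated, 12 h pre-culture, compound 24 hr, 37 deg C/5% CO2; detection reagent 12 min RT; luminescence.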
PGK inhibitor – inhibitors of T. brucei phosphoglycerate kinase. P07378. PGK/GAPDH coupled, Kinase-Glo luminescence, 60 min. Potency, µM (top dose mostly 57.5 µM), hits mostly inhibitors. 380,000 compounds, 0.043% hits; further: nearly all actives have a fitted effect of over 60% in size
Target sequence (P07378 whole entry, looked up): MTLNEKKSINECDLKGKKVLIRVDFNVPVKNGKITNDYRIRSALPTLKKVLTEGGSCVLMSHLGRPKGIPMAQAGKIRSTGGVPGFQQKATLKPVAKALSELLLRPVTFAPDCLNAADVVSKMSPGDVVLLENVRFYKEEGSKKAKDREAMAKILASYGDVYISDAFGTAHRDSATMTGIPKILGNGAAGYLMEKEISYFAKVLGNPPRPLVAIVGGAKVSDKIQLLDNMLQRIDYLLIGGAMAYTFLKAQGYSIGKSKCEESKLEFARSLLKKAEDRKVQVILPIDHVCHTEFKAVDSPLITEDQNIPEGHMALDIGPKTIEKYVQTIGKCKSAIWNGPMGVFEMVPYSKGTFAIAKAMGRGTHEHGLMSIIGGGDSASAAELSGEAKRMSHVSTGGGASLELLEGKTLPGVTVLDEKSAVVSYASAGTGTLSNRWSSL
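Luminescent ATP detection (Kinase-Glo Plus) follows a 60-minute room-temperature incubation, with wells lacking PGK as controls. Buffer: 100 mM TEA (pH 7.6), 5 mM MgCl2, 0.01% Tween-20. Coupling enzyme GAPDH (100 nM final) supplies unstable 1,3-BPG in-well.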
Hits are given with their value; 0 = inactive; ? = inconclusive; - = no result shown. An excerpt weighted towards active compounds, which were near 1.8% of everything screened. Unless noted, the call rests on the fitted dose curve; in most records, active means well fitted curve in the direction sought with a large enough effect; inconclusive means small, poorly fitted or top-dose-only effect, or another doubt; inactive means no such curve, though single readings can be large; an effect the other way counts as inactive or inconclusive.

SMILES	GLP-1R agonist	Tb PFK block	Pin1 inh	HEK293 tox	GLP1R inv ag	PGK inhibitor
Oc1ccc(C[C@H]2CN([C@@H](Cc3ccc(O)cc3)CN3CCC[C@@H]3CN3C(=S)NC[C@@H]3Cc3ccccc3)C(=S)N2CCc2ccccc2)cc1	0	-	-	0	?	-
Cc1cccc(-c2nc3c4ccccc4n(CC(=O)Nc4cccc(F)c4)c(=O)n3n2)c1	-	-	0	0	?	0
N=C1S/C(=C\c2ccco2)C(=O)N1c1nccs1	0	0	?	0	1µM	0
Oc1ccc(Cl)c2cccnc12	0	-	0	0	10µM	0
O=C(c1ccccc1)C(Nc1cccc([N+](=O)[O-])c1)c1ccccc1 (stereo not given)	0	-	0	0	7.94µM	0
Cc1ccc(S(=O)(=O)N(CC(=O)Nc2cccnc2)c2cccc(Br)c2)cc1	0	0	0	0	4.5µM	0
CCCCCc1ccc(OCCCC[n+]2ccccc2)c(CCCCC)c1	0	0	0	?	6.3µM	0
Cc1cc2c(s1)c1cnn(Cc3c(F)cc(F)cc3F)c(=O)c1n2C	-	-	0	-	-	-
CCn1cc(C(=O)NCCCN(CC(C)C)CC(C)C)c(=O)c2cc(S(=O)(=O)N3CCOCC3)ccc21	0	0	0	0	0	0
Cc1ccc(COn2c(-c3ccc(Cl)cc3Cl)nc3ncccc32)cc1	0	0	0	0	10µM	0
Cc1cc2c(s1)c1cnn(Cc3cccc(Cl)c3)c(=O)c1n2C	-	-	0	-	-	-
Cc1ccc(S(=O)(=O)N(CC(=O)Nc2cccnc2)c2cccc([N+](=O)[O-])c2)cc1	0	0	0	?	?	0
COc1cc2c(cc1NC(=O)C(c1ccccc1)c1ccccc1)CCCC2	0	0	0	0	2.82µM	0
Cc1cccc(C)c1Nc1sc(C(=O)c2ccccc2)c(N)c1C(=O)Nc1ccc(F)cc1	-	-	0	0	11µM	0
COc1ccc(CCN(C)CC(O)COC(c2ccc(F)cc2)c2ccc(F)cc2)cc1OC (stereo not given)	0	0	0	?	5.01µM	0
CCOc1ccc(S(=O)(=O)NC2CCCCC2C)cc1 (stereo not given)	0	-	0	0	10µM	0
Cc1cc(C)cc(NC(=O)NCc2c(-c3ccccc3)noc2C)c1	0	0	0	0	0	0
COc1ccc(CNC(=O)C(=O)NCC(c2cccnc2)N2CCN(c3ccccc3F)CC2)cc1 (stereo not given)	-	-	0	0	0	0
O=C(Nc1cccc(Cl)c1)N1CCC(CN2CCOCC2)CC1	-	-	0	0	0	0
Cc1ccc(N/N=C/c2c(O)cc(C)oc2=O)cc1	0	0	0	0	?	0
CCC(=O)Nc1cccc(C2=NOC3(C2)C[C@@H](C(N)=O)N(C(=O)COc2ccc(Cl)cc2)C3)c1 (stereo not given in full)	0	0	0	0	0	0
CCCCC[C@@H](C)N1C[C@@H](COCc2ccccc2)Oc2cc(N3CC[C@H](O)C3)ccc2S1(=O)=O	0	-	-	0	?	-
Cc1ccccc1NC(=O)c1ccc(F)c(S(=O)(=O)N(C)C2CCCCC2)c1	-	-	0	0	10µM	0
Cc1ccc(-c2ccc(/C=N/N3C(=O)C4C5C=CC(C6CC56)C4C3=O)o2)c([N+](=O)[O-])c1 (stereo not given)	0	0	0	0	3.5µM	0
Oc1ccc(COCc2ccccc2)c2cccnc12	0	0	0	0	10µM	0
CCN1CCN(c2ccc(S(=O)(=O)N3CCCCC3)cc2NC(=O)/C=C/c2ccc(OC(F)F)cc2)CC1	0	0	0	?	7.1µM	0
Cc1ccc(C(=O)C(C)OC(=O)C2CCN(c3ccc(C(F)(F)F)cn3)CC2)cc1 (stereo not given)	0	0	0	0	10µM	0
COc1ccc(CCNC(=O)C2CCC(C(C)(C)C)CC2)cc1OC (stereo not given)	0	0	0	0	10µM	0
